Test results taken from PubChem BioAssay AID880 (National Center for Advancing Translational Sciences (NCATS), 2007).
“And” between values parts separate entries of the source, which are not always exact repeats. Identical values can stand only once. Out of some 230,000 compounds screened, about 1,000 (0.43%) were called active. A call without a number means that no potency is given here. Calls come from the whole dose curve; as a rule, active = well fitted inhibition curve with a large enough effect (not every such curve was filed as active); inactive = no such curve, though single readings can be large or run the other way. Only a selection was taken, and actives are over-represented in it overall.

target: Guanine nucleotide-binding protein G(i) subunit alpha-1 (Homo sapiens) (UniProt P63096); experiment: qHTS Assay for Inhibitors of RGS12 GoLoco Motif Activity (Red Fluorophore); details: Gai1:RGS12 GoLoco peptide FP, rhodamine, 10 min; series mostly up to 61.6 µM; note: nearly all actives have a fitted effect of over 30% in size
Sequence (P63096 whole entry, looked up): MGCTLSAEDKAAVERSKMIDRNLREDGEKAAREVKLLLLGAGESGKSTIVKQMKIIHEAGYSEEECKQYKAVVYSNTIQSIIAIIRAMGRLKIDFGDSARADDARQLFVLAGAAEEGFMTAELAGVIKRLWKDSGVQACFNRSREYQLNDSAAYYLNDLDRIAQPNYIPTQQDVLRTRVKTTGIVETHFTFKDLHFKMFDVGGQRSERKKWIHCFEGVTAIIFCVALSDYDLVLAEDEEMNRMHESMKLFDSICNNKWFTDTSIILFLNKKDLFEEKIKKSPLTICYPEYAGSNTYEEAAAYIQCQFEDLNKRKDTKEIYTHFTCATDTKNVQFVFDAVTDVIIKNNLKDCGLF
Excerpt: Assay Submitter: Siderovski, David P, University of North Carolina at Chapel Hill
Screening Center PI: Austin, C.P.
Screening Center: NIH Chemical Genomics Center [NCGC]
G-protein-coupled receptors (GPCRs) are major targets for drug discovery. The regulator of G-protein signaling (RGS)-protein family has important roles in GPCR signal transduction. RGS proteins contain a conserved RGS-box, which is often accompanied by other signaling regulatory elements. RGS proteins accelerate the deactivation of G proteins to reduce GPCR signaling; however, some also have an effector function and transmit signals. Combining GPCR agonists with RGS inhibitors should potentiate responses, and could markedly increase the agonist's regional specificity. The diversity of RGS proteins with highly localized and dynamically regulated distributions in brain makes them attractive targets for pharmacotherapy of central nervous system disorders. […] A complex of Gai1 and fluorescently labeled G-alpha-binding peptide (the "GoLoco motif") derived from RGS12 is incubated with library members. Inhibitors of the binding are detected by a decrease in the fluorescence polarization (FP) of the fluorophore. Protein was supplied by Prof. David Siderovski, University of North Carolina at Chapel Hill.
Assay Buffer: 10 mM Tris-HCl, 150 mM NaCl, 0.1 mM GDP (prepared fresh), and 0.05% NP40 at pH 7.5.
15 nM Rhodamine labeled peptide/25 nM protein in columns 1, 2, 5 - 48. Titration of unlabeled peptide control ([H][…][NH2], custom synthesized and HPLC-purified by Tufts University Core Facility) from 20 mM, then 1:2 dilution, 16-point in duplicate, pin-transferred to column 2, rows 1 to 32. Column 1 is neutral.
Rhodamine-labeled peptide (Rhodamine-[…]-NH2) was custom-synthesized and HPLC-purified by Invitrogen (Carlsbad, CA).
Four uL of reagents were dispensed to 1536-well Greiner black solid-bottom plates. Compounds and controls (23 nL) were transferred via Kalypsys PinTool. The plates were incubated for 10 min at room temperature, and then read on ViewLux (Perkin-Elmer) High-throughput CCD imager using BODIPY for the rhodamine-labeled decapeptide probe. During dispense, reagent bottles were kept submerged into 4 deg C water bath and all liquid lines were covered with aluminum foil to minimize probe and protein degradation. All screening operations were performed on a Kalypsys robotic system (Kalypsys, Inc., San Diego, CA) containing one RX-130 and two RX-90 anthropomorphic robotic arms.
Potency is the fitted concentration of half-maximal effect.

Structure (SMILES) | Potency | activity, negative = inhibition
CC/C=C\C/C=C\C/C=C\C/C=C\C/C=C\C/C=C\CCC(=O)NC(C)C(=O)O (stereo not given) | inactive | 
O=C(NCc1cc(C(F)(F)F)cc(C(F)(F)F)c1)C1CC(c2cccc(F)c2)=NO1 (stereo not given) | inactive | 
Cc1ccc(C2=C/C(=C\c3cccnc3)C(=O)O2)cc1 | 0.794 µM (active) | 
O=C(Nc1ccc(O)cc1)c1ccccc1O | inactive | 
CC(=O)/C(C)=N/O | inactive | 
C=CC(=O)c1ccc2ccccc2c1 | inactive | 
O=C1OC(c2ccc(Cl)cc2)=N/C1=C\c1cccnc1 | inactive | 
COc1ccc(/C=C/C2=CC(C)(C)NC(=S)N2)c(OC)c1 | inactive | 
Cc1ccccc1-c1n[nH]c(=S)n1/N=C/c1ccc(-c2ccccc2Br)o1 | inactive | 
COc1ccc(OCCC(=O)c2ccc(OC)cc2)cc1 | inactive | 
CCOC(=O)c1c(N)sc(C(C)=O)c1C | inactive | 
S=C(Nc1cccc(Br)c1)N1CCn2cccc2C1c1cccnc1 (stereo not given) | inactive | 
CCOC(=O)c1ccc(NC(=O)CSc2ncccn2)cc1 | 2.82 µM (active) | 
CC(=O)Nc1ccc(NC(=O)COc2ccc(S(=O)(=O)NC(C)c3ccccc3)cc2)cc1 (stereo not given) | inactive | 
COc1ccc(CCCOC(Cn2ccnc2)c2ccc(OC)cc2)cc1 (stereo not given) | inactive | 
c1ccc2sc(SCCSc3nc4ccccc4s3)nc2c1 |  | 2.61% [at 14.2 µM] (inactive)
CC1(C)C2CCC1(C)C(OC(=O)c1ccc(O)cc1)C2 (stereo not given) | inactive | 
CN(C)C(=O)c1nc2ccc(Cl)cn2c1CNCc1cccc(OC(F)(F)F)c1 | inactive | 
CCOC(=O)c1cnc2[nH]c3ccccc3n2c1=O | inactive | 
CC(O)[C@@H](N)C(=O)O (stereo not given in full) | inactive | 
CC(Sc1nc2c([nH]c3ccccc32)c(=O)n1C)c1ccccc1 (stereo not given) | inactive | 
COc1ccc(S(=O)(=O)N2CN(CCc3ccc(OC)c(OC)c3)c3nc4ccccc4nc32)cc1 | inactive | 

Structure (SMILES) | Potency | activity, negative = inhibition
CCO[C@H]1OC(C(=O)NCc2ccccc2)=C[C@@H](c2coc3ccccc3c2=O)[C@@H]1CCCO | inactive | 
NC(=O)c1nsc(C(=O)N(CC(=O)NCc2ccc(F)cc2)Cc2ccco2)c1N | inactive | 
C[N+]1(CC(O)COc2ccccc2)CCN(C(=O)c2ccc([N+](=O)[O-])cc2)CC1 (stereo not given) | 12.6 µM (active) | 
C=C(C(C)=O)C(O)c1ccc([N+](=O)[O-])cc1 (stereo not given) | inactive | 
C/C(=N\NC(=S)NC1CCCCC1)c1ccc(C)o1 | inactive | 
Cc1cc2nc3c(=O)n(Cc4ccccc4)c(=O)[nH]c3nc2cc1N | 12.6 µM (active) | 
COc1ccccc1C1CCN(C(=S)Nc2ccc(Br)cc2)CC1 | inactive | 
Cc1ccc(-c2csc(NC(=O)Cn3[nH]c(=O)c4ccccc4c3=O)n2)cc1 | inactive | 
O=C1CC(N2CCN(C(c3ccccc3)c3ccccc3)CC2)C(=O)N1 (stereo not given) | inactive | 
CCCCCCn1c(SCC(=O)c2ccccc2)nc2c1c(=O)[nH]c(=O)n2C | inactive | 
N#Cc1ccsc1NC(=O)CN1CCN(S(=O)(=O)c2cc(Cl)ccc2Cl)CC1 | inactive | 
COc1ccc(CC(N)C(=O)NC2C(O)[C@H](n3cnc4c(N(C)C)ncnc43)O[C@@H]2CO)cc1 (stereo not given in full) | inactive | 
Nc1ccc2c3c(cccc13)C(=O)NC2=O | 3.16 µM (active) and 20 µM (active) | 
Cc1cccc(-n2c(=O)c3c(C)c(C)sc3n(CC(N)=O)c2=O)c1 | inactive | 
O=C(/C=C/NCc1ccc(F)cc1)c1ccccc1 | inactive | 
COc1cc(/C=N/NC(=S)Nc2cccnc2)cc(OC)c1O | inactive | 
COc1ccc(C2C(C#N)=C(N)Oc3cc(N)ccc32)cc1OC (stereo not given) | inactive | 
O=C(Nc1cccc(F)c1)N1CCC2(CC1)CCN(S(=O)(=O)c1ccccc1)CC2 | inactive | 
CC(C)=C(NC(=O)c1ccccc1)C(=O)N/N=C(\C)c1ccccc1O | inactive | 
Cc1ccnc(SCC(N)=O)n1 | inactive | 
Cc1nc2c(c(=O)n1Cc1ccco1)c1nc3ccccc3nc1n2Cc1ccccc1 | inactive | 
Cc1nn(C)cc1N1C(=O)c2cccc3c(N)ccc(c23)C1=O | 14.1 µM (active) | 

Structure (SMILES) | Potency | activity, negative = inhibition
O=C(Nc1ccc(N2CCOCC2)cc1)c1ccc(-c2ccccc2[N+](=O)[O-])o1 | inactive | 
Cc1cc2nc3c(=O)[nH]c(=O)nc-3n(C[C@H](O)[C@H](O)[C@H](O)CO)c2cc1C | 17.8 µM (active) | 
CN1CCN(/N=C2/C(=O)Nc3ccc([N+](=O)[O-])cc32)CC1 | inactive | 
COC(c1ccccc1)(c1ccccc1)C(Oc1nc(C)cc(C)n1)C(=O)O (stereo not given) | inactive | 
Cn1c(=O)n(Cc2ccco2)c(=N)c2c3c(sc21)CCCC3 | inactive | 
COc1ncnc2c1N=C1CC(C)(C)CC(N)=C1S2 | 25.1 µM (active) | 
COc1cccc(-c2cc(=O)c3cc(NC(=O)c4ccc(C)cc4)ccc3[nH]2)c1 | inactive | 
COC(=O)c1nn(-c2cccc(Cl)c2)ccc1=O | inactive | 
COc1ccc2c(c1)C(=C(C#N)C#N)C(=O)N2CCc1ccccc1 | inactive | 
C=C1O[C@@](CO)(n2cnc3c(N)ncnc32)[C@H](O)[C@@H]1O | inactive | 
O=P(O)(CN1CCCCCC1)C1Cc2ccccc2C1 | inactive | 
CCOC(=O)Nc1ccccc1N1C(=O)c2ccccc2C1=O | inactive | 
O=C(CC1SC(=Nc2ccccc2)N(Cc2ccccn2)C1=O)Nc1cccc(Cl)c1 (stereo not given) | inactive | 
CC[N+](C)(CC)CCC[n+]1c(-c2ccccc2)c2cc(N)ccc2c2ccc(N)cc21 | 4.47 µM (active) and 12.6 µM (active) | 
Cc1ccc(CN2CCN(/N=C/c3cccnc3)CC2)c(C)c1 | inactive | 
CC(C)N(Cc1ccccc1)C(=O)COC(=O)c1cnccn1 | inactive | 
CC(=O)c1ccc(OCCN2CCOCC2)cc1 | inactive | 
CC(C)=CCN1CCC2(CCc3ccccc32)CC1 | inactive | 
COCCOC(=O)c1sc(=S)n(CCOC)c1N | 12.6 µM (active) | 
COc1ccc(C)cc1-n1nnnc1SCc1nc2ccccc2c(=O)[nH]1 | inactive | 
Cc1ccc(CCCOC(=O)C[N+]2(C)CCCCC2)cc1 | inactive | 
